Laboratory results taken from PubChem BioAssay (NCI).
The panel holds about 83,000 compounds, 20% with a hit somewhere; the sample as a whole holds those more often.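 48-hour exposure, single concentration, 96-well plates; percent growth endpoint where 0 means no net growth. Active: below 10.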 Unmarked numbers belong to inactive results. Calls of active or inactive are those of the source.

Tests used:
Test in all cases: NCI-60 one-dose screen, 48 h (100 = growth as untreated, 0 = no growth, -100 = all killed)
Settings in all cases: 10 µM
RPMI-8226 leukemia = tested on: RPMI-8226 leukemia
OVCAR-8 ovarian = tested on: OVCAR-8 ovarian
OVCAR-5 ovarian = tested on: OVCAR-5 ovarian
OVCAR-4 ovarian = tested on: OVCAR-4 ovarian
SK-OV-3 ovarian = tested on: SK-OV-3 ovarian
IGROV1 ovarian = tested on: IGROV1 ovarian
OVCAR-3 ovarian = tested on: OVCAR-3 ovarian
HS 578T breast = tested on: HS 578T breast
NCI/ADR-RES ovarian = tested on: NCI/ADR-RES ovarian
T-47D breast = tested on: T-47D breast
BT-549 breast = tested on: BT-549 breast
MDA-MB-435 melanoma = tested on: MDA-MB-435 melanoma
SW-620 colon = tested on: SW-620 colon
MCF7 breast = tested on: MCF7 breast
HCT-116 colon = tested on: HCT-116 colon
HCC-2998 colon = tested on: HCC-2998 colon
KM12 colon = tested on: KM12 colon

| Compound | growth (RPMI-8226 leukemia) | growth (OVCAR-8 ovarian) | growth (OVCAR-5 ovarian) [%] | growth (OVCAR-4 ovarian) | growth (SK-OV-3 ovarian) [%] | growth (IGROV1 ovarian) | growth (OVCAR-3 ovarian) | growth (HS 578T breast) | growth (NCI/ADR-RES ovarian) | growth (T-47D breast) [%] | growth (BT-549 breast) | growth (MDA-MB-435 melanoma) | growth (SW-620 colon) | growth (MCF7 breast) | growth (HCT-116 colon) | growth (HCC-2998 colon) [%] | growth (KM12 colon) |
| --- | --- | --- | --- | --- | --- | --- | --- | --- | --- | --- | --- | --- | --- | --- | --- | --- | --- |
| CC(=O)/C(=C/c1ccccc1)C(=O)CC(C)C | 18.4% | 75.2% | 93.9 | 103% | 106 | 98.8% | 75.1% | 89.6% | 93.5% | 107 | 98.8% | 54.3% | 24.7% | 50.4% | 27.7% | 105 | 72.2% |
| COc1ccc([N+](=O)[O-])c(C(=O)O)c1 | 110% | 101% | 102 | 102% | 99.1 | 108% | 102% | 98.1% | 110% | 93.3 | 102% | 97.9% | 101% | 93.8% | 103% | 106 | 100% |
| Cc1cc(=O)n2nnc3c4ccccc4ccc3n12 | 8.01% (active) | 27.3% | 88.5 | 49.3% | 53.6 | 61.8% | 40.4% | 104% | 68.4% | 47.6 | 72.8% | 104% | -62% (active) | 45% | 8.71% (active) | 105 | 91.2% |
| O=C(N/N=C/c1ccccc1O)C(O)(c1ccccc1)c1ccccc1 | 62% | 60.1% | 73.9 | 26.7% | 66.9 | 43.7% | 8.52% (active) | 74% | 35.9% | 48.1 | 70.3% | 65.2% | 51.1% | 50.7% | 8.42% (active) | 76.3 | 53.7% |
| CCN(CC)CCOc1nc2ccccc2c2c1-c1ccc(OC)cc1C2=O | -14.3% (active) | 6.78% (active) | 25.8 | 6.09% (active) | 43.5 | -37.9% (active) | -18.6% (active) | 1.77% (active) | -12.8% (active) | 47.1 | 60.8% | -6.62% (active) | -13.3% (active) | 0.376% (active) | -93% (active) | 14.8 | -45.2% (active) |
| COc1cc(Cl)cc(-c2nn(-c3cccc(NC(=O)Nc4ccc(Cl)c(Cl)c4)c3)cc2-c2ccncc2)c1 | -4.44% (active) | 1.93% (active) | 37.8 | 13.3% | 14.2 | 36.7% | 4.12% (active) | 28.5% | 8.59% (active) | 18.6 | 29.4% | 0.46% (active) | 13.3% | 4.66% (active) | 9.22% (active) | 26.7 | 14.3% |
| COc1ccc(C2=Nc3c(C)nn(-c4ccccc4)c3NC(c3ccc(Oc4ccnc5cc(Cl)ccc45)c(OC)c3)C2)cc1 (stereo unspecified) | 56.7% | 75.2% | 95.2 | 43% | 74.7 | 73.4% | 79.9% | 78.6% | 79.9% | 61.9 | 93% | 80.4% | 81.7% | 60.6% | 45.6% | 89.7 | 85.4% |
| CCN(CC)CCN1CC(=O)Nc2cc(Cl)ccc21 | 109% | 108% | 102 | 103% | 110 | 99.9% | 109% | 94.4% | 94.2% | 107 | 107% | 98.8% | 86.4% | 104% | 102% | 102 | 103% |
| O=C1Nc2ccc(Cl)cc2/C1=C\c1c(-c2ccc(Cl)cc2)nc2sc(C3CC3)nn12 | 69.5% | 26.5% | 77.8 | 9.28% (active) | 39.2 | 71.5% | 63.9% | 7.42% (active) | 45% | 50.7 | 65.3% | 77% | 80.8% | 60.7% | 41.4% | 83.7 | 82.7% |
| CC1=C(N2CCOCC2)C(N2CCOCC2)=C(C)C(=O)C1=O | 105% | 97.2% | 97.6 | 104% | 105 | 101% | 109% | 109% | 110% | 95.1 | 110% | 103% | 105% | 92.5% | 108% | 109 | 105% |
| CCCCOc1ccc(NC(=O)Nc2nnc(C)s2)cc1 | 80.8% | 90.5% | 102 | 100% | 102 | 91.6% | 120% | 116% | 93.3% | 77.9 | 110% | 101% | 111% | 88.1% | 94.9% | 93.2 | 103% |
| O=C(Nc1nc(-c2ccccc2Cl)cs1)c1cc(-c2ccc(Cl)cc2)nc2ccc(Cl)cc12 | 14% | 1.38% (active) | 102 | 44% | 82 | 24.4% | 2.87% (active) | 14.9% | 2.23% (active) | 64.3 | -9.33% (active) | -46.9% (active) | 26.7% | 11.2% | 6.81% (active) | 90.7 | 12.4% |
| CC12O[C@H](C[C@@H](O)[C@H]1O)n1c3ccccc3c3c4c(c5c6ccccc6n2c5c31)C(=O)N(CCCN)C4=O | 40.2% | 33.9% | 97.2 | 61% | 41.8 | 17.9% | 37.8% | 43.4% | 101% | 24 | 72.9% | 32.5% | 20.4% | 12.2% | 13.4% | 44.8 | 38% |
| Cc1cc(N(CCCNc2ccnc3cc(Cl)ccc23)Cc2cccs2)nc(Cl)n1 | -6.73% (active) | 44.7% | 69.1 | 31.8% | 42.4 | 50.8% | 55.7% | 65.4% | 36.4% | 22.1 | 33.7% | 48.9% | 32.9% | 40.8% | 21.4% | 36.8 | 39.1% |
| COc1ccc(NC2=NC(C)(CO)CS2)cc1 (stereo unspecified) | 83.6% | 74.3% | 103 | 97.7% | 104 | 87.7% | 112% | 99.3% | 106% | 101 | 98.4% | 101% | 104% | 88.6% | 102% | 104 | 104% |
| CSc1nc(=O)n(Cc2ccc(Cl)cc2)c(=O)[nH]1 | 103% | 98.8% | 102 | 110% | 99.7 | 132% | 114% | 105% | 105% | 90.1 | 98% | 114% | 110% | 99.3% | 103% | 103 | 108% |
| c1ccc2c(c1)oc1c3cccnc3ccc21 | 97.1% | 99.7% | 100 | 83% | 87.7 | 54.4% | 106% | 93.1% | 99.7% | 39 | 79.7% | 110% | 100% | 13% | 84.4% | 92.7 | 98.9% |
| O=c1cc(-c2ccccc2)[nH]n1-c1nc2ccccc2[nH]1 | 40.2% | 35% | 98.6 | 25.3% | 75.7 | 38.9% | 60.9% | 69.5% | 29.1% | 62 | 75.8% | 51.1% | 31.6% | 42.7% | 32.1% | 59.3 | 38% |
